# PABP FP inh – PABP poly(A) RNA binding inhibitors, primary screen, biochemical, fluorescence polarization, uHTS; 1% of 290,000 active; inhibition, % at 35 µM; Polyadenylate-binding protein 1 (Homo sapiens), P11940;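 also: calls also rest on retests at 20 µM and on dose response follow-up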
# eIF4H FP inh – human eIF4H binding inhibitors, primary screen, translation initiation inhibitor project, biochemical, uHTS, fluorescence polarization. Eukaryotic translation initiation factor 4H (Homo sapiens), Q15056. eIF4H fluorescence polarization binding assay. inhibition, % at 35 µM. 0.94% of 290,000 active. AID 2012, 2009;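 also: calls also rest on retests at 20 µM and on dose response follow-up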
# MLLE-PAM2 inh – inhibitors of PABP1 MLLE–PAM2 peptide binding, primary screen, biochemical, fluorescence polarization, FITC-PAM2, GST-MLLE. Polyadenylate-binding protein 1 (Homo sapiens), P11940. inhibition, % at 20 µM. 0.36% of 360,000 active. AID 588489, 2011; in the data active = inhibition above about 35%, passing the limit was not always enough;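 also: plate controls were DMSO wells with GST-MLLE for no effect and wells lacking GST-MLLE protein for full effect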
# GRK2 inh – compounds blocking aptamer binding on GRK2 – biochemical, human GRK2, bead flow cytometry, HTS, primary screen; 0.59% of 330,000 active; inhibition of aptamer binding, % at 10 µM; FAM-aptamer displacement from GRK2; Beta-adrenergic receptor kinase 1 (Homo sapiens), P25098;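 active = inhibition of aptamer binding above 40%, roughly 3 SD of noise, on plates passing a quality check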;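 also: median bead fluorescence of bound FAM aptamer so fluorescent compounds give negative values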
# PERK inhibitor – block of dimerizer-induced PERK translation repression, primary screen, PERK inhibitor project, CHO PERK-DD cells, SEAP luminescence, HTS; 0.17% of 220,000 active; inhibition, % at 5.6 µM; Eukaryotic translation initiation factor 2-alpha kinase 3 (Homo sapiens), Q9NZJ5; CHO PERK-DD fusion, SEAP luminescence translation reporter;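 active = inhibition above the mean inhibition of all tested compounds plus 3 SD, set separately per screening campaign, cut at about 2.9% in these data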;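 also: PERK kinase domain activated by AP20187 dimerizer at 100 nM; 0% = DMSO with dimerizer and 100% = rapamycin at 8.4 µM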
# Active calls of the source: *; u = inconclusive; x = not tested or not shown; + = active, no number. In the library only some 1.9% were active in any assay of this set; here they are far more common. Unless noted, no rule for the calls is given here.
SMILES,PABP FP inh,eIF4H FP inh,MLLE-PAM2 inh,GRK2 inh,PERK inhibitor
CCOc1ccccc1CNC(=O)c1cc2occc2n1C,83.3*,u,2.2,0.0,-0.4
O=C(Nc1cccc(NC(=O)c2cccc([N+](=O)[O-])c2)n1)c1cccc([N+](=O)[O-])c1,4.1,-5.1,6.6,0.0,x
O=C(Cc1nnc(NC(=O)c2ccccc2)s1)N/N=C\c1ccc(O)c(O)c1,27.9,58.8*,-10.4,0.0,x
O=c1[nH][nH]c(=S)n1C1CCCCC1,1.6,-5.7,x,1.0,1.1
COc1cccc(/C=N/NC(=O)c2cc3cc([N+](=O)[O-])ccc3s2)c1O,-9.4,23.7,-17.3,87.0*,0.3
C[C@@H]1CN([C@@H](C)CO)C(=O)c2ccccc2-c2ccccc2CO[C@@H]1CN(C)S(=O)(=O)c1ccc(C(F)(F)F)cc1,x,x,-3.1,x,x
N#CCSc1nnc(CNc2cccc(Cl)c2)o1,1.1,-1.7,10.1,0.0,0.9
Cn1c(SCc2ccc([N+](=O)[O-])cc2)nc2c(c1=O)SCC2,105.4*,+,17.8,0.0,0.2
Cn1c(=O)c2cc3c(nc2n(C)c1=O)CC(c1ccccc1)CC3=O (stereo not given),11.9,1.2,14.1,0.0,-0.8
CC(C)(C)c1ccc(/C=C(\C#N)C(=O)NC2CC2)cc1,x,x,-2.2,1.0,x
CC(C)Cc1nnc(NC(=O)c2cc3c(s2)CCC3)s1,16.2,54.2*,-23.7,2.0,0.0
COc1cc(C[C@@H](CO)[C@H](CO)Cc2ccc(O)c(OC)c2)ccc1O,x,x,x,0.0,x
O=C(NNC(=O)c1ccc(F)cc1F)c1ccc(-n2cnnn2)cc1,14.6,-5.0,-0.6,4.0,x
CN(C)CC(c1ccccc1)c1ccccc1,-10.1,-3.1,7.8,4.0,4.3*
CCOC(=O)c1cc2cc([N+](=O)[O-])ccc2oc1=O,-8.2,-7.7,1.4,5.0,0.6
Fc1c(F)c(F)c(N=Cc2ccc3ncccc3c2)c(F)c1F,87.5*,0.6*,3.3,0.0,1.0
Cn1c(CNC(=O)c2ccco2)nnc1SCC(=O)c1ccc(Br)cc1,5.7,-10.9,-6.8,4.0,x
CC(=O)c1c[nH]c(C(=O)NC2CCCCCC2)c1,0.9,3.8,-9.1,3.0,x
CCC(=NCCc1ccc(OC)c(OC)c1)C1=C(O)CC(C)(C)CC1=O,60.1,+,-0.9,0.0,-0.1
Cc1ccc(NC(=O)CCCCCN2C(=O)[C@@H]3Cc4ccccc4CN3C2=O)cc1,4.3,-4.9,-12.4,0.0,x
CCN1CCN(S(=O)(=O)c2ccc(Cl)c(C(=O)NCc3nc4ccccc4[nH]3)c2)CC1,x,x,-18.7,0.0,x
c1ccc(-n2ncc3c2ncn2nc(-c4ccco4)nc32)cc1,9.8,50.0*,15.2,2.0,-0.7
CCC12CCCN3CCC4(C(=C(C(=O)OC)C1)Nc1ccccc14)C32 (stereo not given),57.4*,17.3,-99.3,x,-0.2
O=C(NCc1ccccc1)c1ccc2nc(-c3ccco3)c(-c3ccco3)nc2c1,83.3*,107.6*,18.5,8.0,0.1
COc1ccc(CC(N)c2csc(Nc3cc(NCc4ccco4)ncn3)n2)cc1 (stereo not given),x,x,-32.5,x,x
Cc1noc(C)c1COc1ccc(C(=O)NNC(=O)c2ccccc2F)cc1,x,x,8.4,1.0,x
Cc1ccc2c(c1)c1ccc3c(c1n2C)C(=O)C=CC3=O,6.1,24.2,42.1*,x,0.0
CC1CCCC(C)N1C(=O)Nc1cccc(Cl)c1 (stereo not given),-8.6,-9.2,-2.1,0.0,2.9*
COC(=O)c1ccc(C)c(NC(=O)CCCN2C(=O)NC(C)(C)C2=O)c1,x,x,0.2,0.0,x
Cc1nn(C)c(C(=O)N/N=C/c2ccc(-c3ccccc3)cc2)c1Cl,-6.1,-22.2,-2.9,2.0,x

# Assay outcomes (PubChem)
